# Measured values published in PMC11574364.
# Key:
# Test in all cases: protein domain microarray probed with biotinylated miRNA; Domain array: 20 mM Tris-HCl pH 7.4, 200 mM KCl, 0.2 mM EDTA, 0.05% NP40, 2 ug/ul heparin, overnight 4 C. ORF array: PBS pH 7.0 with RNase inhibitor, 100 ng RNA; high values mean tight binding
# Conditions in all cases: ssRNA
# HUR = HUR (Homo sapiens, UniProt Q15717)
# PABPC4L = PABPC4L (Homo sapiens, UniProt P0CB38)
# snRNP B2 = snRNP B2 (Homo sapiens, UniProt P08579)
# YTHDC1 = YTHDC1 (Homo sapiens, UniProt Q96MU7)
# snRNP A = snRNP A (Homo sapiens, UniProt P09012)
# SLIRP = SLIRP (Homo sapiens, UniProt Q9GZT3)
# SF3B6 = SF3B6 (Homo sapiens, UniProt Q9Y3B4)
# SFRS9 = SFRS9 (Homo sapiens, UniProt Q13242)
# Sequence of SFRS9 (Q13242 whole entry): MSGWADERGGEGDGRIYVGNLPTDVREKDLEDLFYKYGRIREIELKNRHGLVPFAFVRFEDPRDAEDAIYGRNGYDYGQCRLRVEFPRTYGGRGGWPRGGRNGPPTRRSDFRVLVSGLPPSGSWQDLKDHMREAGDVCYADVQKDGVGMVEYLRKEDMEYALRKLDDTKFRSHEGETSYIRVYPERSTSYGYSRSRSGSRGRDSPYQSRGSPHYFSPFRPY
# Sequence of PABPC4L (P0CB38 whole entry): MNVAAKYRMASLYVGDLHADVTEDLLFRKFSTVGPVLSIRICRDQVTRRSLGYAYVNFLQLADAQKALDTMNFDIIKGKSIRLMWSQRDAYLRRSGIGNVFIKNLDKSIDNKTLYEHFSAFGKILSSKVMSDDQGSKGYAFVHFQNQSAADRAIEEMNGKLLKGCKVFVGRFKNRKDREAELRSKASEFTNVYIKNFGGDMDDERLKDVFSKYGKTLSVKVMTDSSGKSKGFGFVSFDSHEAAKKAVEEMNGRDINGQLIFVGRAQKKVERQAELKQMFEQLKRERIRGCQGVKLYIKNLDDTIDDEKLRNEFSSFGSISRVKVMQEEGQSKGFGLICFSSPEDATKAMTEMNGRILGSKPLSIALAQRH
# Sequence of snRNP A (P09012 whole entry): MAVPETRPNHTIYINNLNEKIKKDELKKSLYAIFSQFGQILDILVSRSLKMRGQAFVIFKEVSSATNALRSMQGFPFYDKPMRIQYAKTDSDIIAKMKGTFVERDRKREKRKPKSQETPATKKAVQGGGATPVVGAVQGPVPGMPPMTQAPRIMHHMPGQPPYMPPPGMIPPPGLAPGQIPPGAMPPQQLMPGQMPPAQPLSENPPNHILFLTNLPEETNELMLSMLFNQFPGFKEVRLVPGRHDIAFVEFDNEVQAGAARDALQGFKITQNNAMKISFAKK
# Sequence of SF3B6 (Q9Y3B4 whole entry): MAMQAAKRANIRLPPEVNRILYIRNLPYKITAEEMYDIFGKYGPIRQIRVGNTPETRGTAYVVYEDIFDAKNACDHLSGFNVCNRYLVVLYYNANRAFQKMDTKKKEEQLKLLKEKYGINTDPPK
# Sequence of snRNP B2 (P08579 whole entry): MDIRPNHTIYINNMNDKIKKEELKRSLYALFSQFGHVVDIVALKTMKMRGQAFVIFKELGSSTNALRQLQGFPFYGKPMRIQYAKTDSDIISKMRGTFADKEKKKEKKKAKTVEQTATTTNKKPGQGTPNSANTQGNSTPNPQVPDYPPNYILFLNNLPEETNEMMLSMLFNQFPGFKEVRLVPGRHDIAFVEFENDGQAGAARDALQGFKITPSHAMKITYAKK
# Sequence of HUR (Q15717 whole entry): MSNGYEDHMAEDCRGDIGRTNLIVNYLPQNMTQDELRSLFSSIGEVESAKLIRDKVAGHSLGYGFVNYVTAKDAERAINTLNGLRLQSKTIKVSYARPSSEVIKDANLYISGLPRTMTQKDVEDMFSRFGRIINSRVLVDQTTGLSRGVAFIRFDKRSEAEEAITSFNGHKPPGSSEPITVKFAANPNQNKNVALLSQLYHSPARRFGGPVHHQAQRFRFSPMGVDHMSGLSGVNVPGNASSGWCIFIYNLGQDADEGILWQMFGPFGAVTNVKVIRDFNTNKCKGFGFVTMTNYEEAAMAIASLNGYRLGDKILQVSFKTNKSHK
Sequence,binding signal (HUR) [fluorescence intensity],binding signal (PABPC4L) [fluorescence intensity],binding signal (snRNP B2) [fluorescence intensity],binding signal (YTHDC1) [fluorescence intensity],binding signal (snRNP A) [fluorescence intensity],binding signal (SLIRP) [fluorescence intensity],binding signal (SF3B6) [fluorescence intensity],binding signal (SFRS9) [fluorescence intensity]
AGAGGUAGUAGGUUGCAUAGUU,1350 ± 50,466 ± 20.9,147 ± 5.66,80.4 ± 1.63,342 ± 6.74,104 ± 2.51,117.8 ± 0.707,273 ± 31
UGAGGUAGUAGGUUGUAUGGUU,1165 ± 9.92,506 ± 42.2,184 ± 4.53,122.4 ± 0.332,372 ± 10.2,107 ± 4.07,136 ± 26.8,343 ± 5.06
UGAGGUAGUAGGUUGUGUGGUU,1300 ± 85.7,523 ± 82.5,296 ± 33.8,179 ± 8.44,236.6 ± 1.37,232 ± 20.1,282 ± 3.13,580 ± 35.6
UAGCUUAUCAGACUGAUGUUGA,219 ± 16.5,–,24.4 ± 2.86,–,25.3 ± 14.1,24.4 ± 1.37,–,54.9 ± 6.63
UGAGGUAGUAGGUUGUAUAGUU,477 ± 14,129 ± 51.7,43.98 ± 0.219,25.3 ± 0.502,28 ± 0.686,32.41 ± 0.262,31.6 ± 1.95,37.9 ± 10.5
CAGUGCAAUGAUGAAAGGGCAU,652.6 ± 4.58,380 ± 28.5,164 ± 16.3,64.9 ± 3.94,224 ± 14.6,55.4 ± 6.36,58.7 ± 1.9,370 ± 18.4
